The campaign covered roughly 55,000 compounds. About 340 (0.62%) were called active. A call without a number means that no potency is given here. About 3% were inconclusive and are not listed. The call rests on the fitted dose curve; in most records, active means well fitted cell-killing curve with a large enough effect; inconclusive means small, poorly fitted or top-dose-only effect; inactive means no such curve, though single readings can be large or run the other way. Only a selection was taken, and actives are over-represented in it overall.
Assay: qHTS Screen for Compounds that Selectively Target Cancer Cells with p53 Mutations: Cytotoxicity of p53 Null Cells at the Permissive Temperature; further: nearly all actives have a fitted effect of over 55% in size
Settings: H1299-neo p53 null cells, ATP luminescence, 24 h, 32C; series mostly up to 46.1 µM
Summary of the method: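 H1299-neo (p53-null) cells, 600/well, were pre-incubated overnight at 37C, then exposed to compounds at up to 46 uM for 24 hr at 32C. Viability was measured as ATP content by luminescence, and AC50 values came from Hill fits.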
Potency means the concentration at half of the fitted maximal effect.

Structure (SMILES)	Potency
Cc1ccccc1CSCCNC(=O)c1ccc(Cl)c(S(=O)(=O)N2CCOCC2)c1	inactive
O=C(Nc1ccccc1F)c1ccccc1-c1ccccc1	inactive
CCN(Cc1ccccc1)C(=O)c1cn(-c2cccc(OC)c2)c(=O)c2ccccc12	inactive
COC(=O)c1c(NC(=O)c2ccc(Cl)c(Cl)c2)sc2c1CCCC2	inactive
Cc1ccc(C)n1-c1nnc(N2CCC(C(=O)NCc3ccccc3Cl)CC2)s1	inactive
O=C(NCc1ccc(F)cc1)c1ccc(Cn2c(SCc3ccc(F)cc3)nc3cccnc32)cc1	inactive
O=C(NCCc1ccccn1)c1cc(-c2ccc(Cl)cc2)nc2ccccc12	inactive
COc1ccc(-c2cc(C(=O)Nc3sc4c(c3C(N)=O)CCCC4)no2)cc1	inactive
O=S(=O)(c1ccc(Br)cc1)c1nnn2c1nc(NC1CCCCCC1)c1sccc12	inactive
Cc1nn2c(=O)cc(COC(=O)c3ccccc3NC(=O)COc3ccccc3C)nc2s1	inactive
COc1ccc(-c2cc3ccc(OCc4nn[nH]n4)cc3oc2=O)cc1	12.6 µM (active)
N#C/C(=C\c1ccccc1F)c1nc2ccccc2c(=O)[nH]1	inactive
O=C(NC1CCCC1)C(c1ccccn1)N(C(=O)c1csnn1)C1CCCC1 (configuration not stated)	inactive
CCOc1ccc(C(=O)Nc2ccc3nc4c(c(Nc5ccccc5OC)c3c2)CCCC4)cc1	inactive
CC1CCCN(Cc2c(O)ccc3c(=O)c(Oc4ccc(C(C)(C)C)cc4)c(C(F)(F)F)oc23)C1 (configuration not stated)	inactive
CCCOc1ccc(C2c3c(-c4ccccc4O)n[nH]c3C(=O)N2Cc2cccnc2)cc1 (configuration not stated)	inactive
CCOC(=O)c1cccc(NS(=O)(=O)c2cn(C)c(C)n2)c1	inactive
CCOC(=O)c1c(C)[nH]c(CCC(=O)NCCCN2CCN(c3cc(C)ccc3C)CC2)c1C	inactive
COc1ccc(CCNC(=O)c2c3c(nc4ccccc24)C(=O)N(C2CCCCC2)C3)cc1OC	inactive
Cc1cc(=O)n(CC(=O)Nc2cccc([N+](=O)[O-])c2)c(-n2nc(C)cc2C)n1	inactive
c1ccc(-c2noc(-c3cccs3)n2)nc1	10 µM (active)
CCCc1nn2c(=O)cc(COC(=O)c3ccc(NC(=O)C(C)Oc4ccccc4)cc3)nc2s1 (configuration not stated)	inactive
Cc1cc(-c2ccc(C)c(S(=O)(=O)N3c4ccccc4CC3C)c2)on1 (configuration not stated)	inactive
Cn1nnc2c(N3CCN(c4ccccc4)CC3)ncnc21	inactive

Structure (SMILES)	Potency
CCc1ccc(CNC(=O)C2CCN(c3nn4cc(-c5ccc(F)cc5)nc4s3)CC2)cc1	inactive
Cc1cccc(N2CCN(C(=O)c3ccc(Nc4nc5ccccc5n5nnnc45)cc3)CC2)c1C	inactive
COc1ccccc1C1C(C(=O)N2CCCCC2)=C(C)Nc2nc3ccccc3n21 (configuration not stated)	inactive
Cc1nn(-c2nc(-c3ccccc3)cc(C(F)(F)F)n2)c(C)c1Cl	inactive
CCC(C)NC(=O)c1ccccc1NC(=O)c1ccccc1N(C)S(C)(=O)=O (configuration not stated)	inactive
COc1ccc(S(=O)(=O)n2nc(C)c(S(=O)(=O)N3CCCCCC3)c2C)cc1	inactive
Cc1ccc2[nH]cc(CCCN3C(=O)c4ccccc4C3=O)c2c1	inactive
Cc1cccc(-c2nnc(SCC(=O)N3CCCc4ccccc43)o2)c1	inactive
CN(CC(=O)Nc1cccc(C(F)(F)F)c1)S(=O)(=O)c1cccs1	inactive
Cc1ccc(Cl)cc1NC(=O)CCC(=O)N1CC(C)Sc2ccccc21 (configuration not stated)	inactive
Cc1ccc(C(=O)Nc2ccc3[nH]c(=O)c(=O)[nH]c3c2)cc1	inactive
CCOc1ccc(CCNC(=O)c2cc3c(=O)n(C)c4ccccc4c3n2C)cc1	inactive
Cc1ccc2nc3c(cc(C(=O)NC4CCCCC4)c(=N)n3C(C)C)c(=O)n2c1	inactive
CCCC(=O)Nc1ccc2oc(-c3ccc(O)c(Br)c3)nc2c1	inactive
Cc1csc2nc(COc3ccc(NC(=O)COc4ccccc4)cc3)cc(=O)n12	inactive
CCCCn1c(=O)c2oc3ccccc3c2n(CC(=O)Nc2ccccc2OC)c1=O	inactive
Cn1c(=NC(=O)c2ccc3c(c2)OCCO3)sc2cc(S(C)(=O)=O)ccc21	inactive
COc1ccc(C(=O)OCC(=O)NC(=O)CCSc2ccccc2)cc1	inactive
CC(=O)c1cccc(NC(=O)CSc2nc3c(c(=O)[nH]2)CCC3)c1	inactive
COc1ccc(N2CCN(S(=O)(=O)CCNC(=O)C(c3ccccc3)c3ccccc3)CC2)cc1	inactive
COC(=O)c1cnn(-c2ccc(C(=O)Nc3ccc(OC(F)(F)F)cc3)cc2)c1N	inactive
CC(C)c1ccc(NC(=O)c2ccc3c(O)c(S(=O)(=O)c4ccccc4)c(=O)[nH]c3c2)cc1	12.6 µM (active)
CCCCCn1c(CCNC(=O)c2ccc(F)cc2)nc2ccccc21	inactive
O=C(Cc1c[nH]c2ccccc12)N/N=C/c1cccc(F)c1	inactive

Structure (SMILES)	Potency
COc1ccc(N2CCN(c3cc(C)nc4nncn34)CC2)cc1	inactive
O=c1c(Cl)c(NCc2ccc(F)cc2Cl)cnn1C12CC3CC(CC(C3)C1)C2	inactive
CCCCc1nn2c(=O)cc(COC(=O)c3cccc(NC(=O)COc4ccccc4)c3)nc2s1	inactive
C/C(CC(=O)Nc1ccc(Cl)cc1)=N\NC(=O)C(=O)NCCO	inactive
Cc1cccc(NC(=O)Cn2cc(S(=O)(=O)Cc3ccccc3Cl)c3ccccc32)c1	inactive
Cc1ccc(C2CCN(C(=O)c3cnn(-c4ccccc4Cl)c3C3CCN(C(=O)OC(C)(C)C)CC3)C2)cc1 (configuration not stated)	inactive
O=C(NC1CCCCC1)c1ccc2c(c1)N(Cc1ccc(Cl)cc1)C(=O)c1ccccc1S2=O (configuration not stated)	inactive
Cc1ccccc1NC(=O)CN1C(=O)C(C)(C)c2ccccc21	inactive
COc1ccc(CCNC(=O)CN2C(=O)COc3ccc(S(=O)(=O)N4CCCC4)cc32)cc1OC	inactive
CC(C)C(=O)Nc1cccc(NC(=O)c2ccc([N+](=O)[O-])cc2Cl)c1	inactive
CN(C)CCCO/N=C(\c1ccccc1)c1ccncc1	inactive
Cc1ccc(-c2nnc(SCC(=O)N/N=C/c3cccs3)n2-c2ccc(C)cc2)cc1	inactive
O=C(NCc1ccccc1Cl)C1=Cc2cc(Br)ccc2OC1	inactive
CCCN(CCC)c1c([N+](=O)[O-])c(=O)oc2ccccc12	inactive
COc1ccc(N2CCN(c3nc(-c4ccccc4F)nc4ccccc34)CC2)cc1	inactive
Cn1c(=O)cc(OCC(=O)N2CCN(c3ccccc3F)CC2)c2ccccc21	inactive
CC(C)(C)c1ccc(C(=O)NCC(=O)OCN2C(=O)c3ccccc3C2=O)cc1	inactive
O=C(Cn1cnc2c(oc3ccccc32)c1=O)Nc1ccc(OC(F)(F)F)cc1	inactive
Cc1nnc(N2CCC(C(=O)Nc3ccc(F)cc3)CC2)c2nn(-c3ccc(Cl)cc3)c(C)c12	inactive
COc1ccccc1N1CCN(C(=O)C2CCN(S(=O)(=O)c3c(C)noc3/C=C/c3ccc(C)cc3)CC2)CC1	inactive
COC(=O)c1ccc(NC(=O)c2cnn(-c3ccc(Cl)cc3)c2C2CCN(C(=O)OC(C)(C)C)CC2)cc1	inactive
Cc1ccc(C)c(N2CCN(C(=O)C3CCC(CNS(=O)(=O)c4cccs4)CC3)CC2)c1 (configuration not stated)	inactive
CCn1c(O)c(N=NC(=O)c2cccc(S(=O)(=O)N3CCCCC3)c2)c2ccccc21	inactive
CCOC(=O)c1cc2c(=O)n3ccccc3nc2n(CCCOC)c1=NC(=O)C(C)Oc1ccccc1 (configuration not stated)	inactive

Structure (SMILES)	Potency
O=C(CC1N=C2c3ccccc3N=C(SCc3ccc(F)cc3)N2C1=O)NCc1cccs1 (configuration not stated)	inactive
Cc1nc2ccc(S(=O)(=O)N(CC(=O)Nc3ccc(F)cc3)Cc3ccccc3)cc2s1	inactive
Cc1cccc(OCc2ccc(C(=O)Nc3ccc(F)cc3)cc2)c1	inactive
CCOC(=O)c1c(C)[nH]c(C)c1S(=O)(=O)N1CCC(C(=O)Nc2ccc(C)c(Cl)c2)CC1	inactive
Cc1ccc(CN2CCC(CNC(=O)c3cnn(-c4ccccc4Cl)c3C3CCN(C(=O)OC(C)(C)C)CC3)CC2)cc1	inactive
COc1cc(C(=O)N2CCN(C(=O)COc3cccc(C)c3)CC2)cc(OC)c1OC	inactive
O=C(Nc1c2c(nc3ccccc13)CCCC2)c1ccccc1Br	inactive
CCOC(=O)c1c(/N=C/c2cc(C)ccc2O)sc2c1CCC2	inactive
COc1ccc2cc(-c3nc(Cl)c4c5c(sc4n3)CC(C)CC5)c(=O)oc2c1 (configuration not stated)	inactive
Cc1cc(C)cc(NC(=O)Cc2csc(C)n2)c1	inactive
CCC1(C)CC(=O)c2c(ccc3oc(C(=O)Nc4ccc(C(C)=O)cc4)c(C)c23)O1 (configuration not stated)	inactive
COc1cccc(CNC(=O)C(NS(=O)(=O)c2ccc3nc(C)sc3c2)C(C)C)c1 (configuration not stated)	inactive
CCc1nc2ccc(C(=O)N3CCN(c4cc(Cl)ccc4C)CC3)cc2nc1CC	inactive
CCOc1ccccc1CNC(=O)Nc1cn(CC(C)C)c(=O)c2ccccc12	inactive
Cc1cc(OCC(=O)Nc2ncn[nH]2)c(C)c(C)c1Br	inactive
O=C(COc1ccccc1)OCc1cc(=O)n2nc(-c3cccs3)sc2n1	inactive
CCNC(=S)N1CCC(c2nc3cc(C)c(C)cc3[nH]2)CC1	inactive
COc1ccc(-n2ccn(CC(=O)Nc3ccc(C)c(C)c3)c(=O)c2=O)cc1OC	inactive
C/C=C/c1ccc(OCCOc2ccc(C=O)cc2OC)c(OC)c1	inactive
O=C(Nc1nc2c(s1)CCCC2)c1ccccc1F	6.31 µM (active)
O=C(CSc1nc2nccnc2c(=O)n1CCc1c[nH]c2ccccc12)Nc1ccccc1F	inactive
Cc1ccccc1CSc1nc(-c2ccccc2)nc2c1Cc1c(CO)cnc(C)c1O2	inactive
CCOc1ccccc1C(=O)Nc1ccc(S(=O)(=O)N2CCCCC2c2cccnc2)cc1 (configuration not stated)	inactive
CCOc1ccc(CNC(=O)CCc2c(C)nn(-c3ccc(N4CCCCC4)nn3)c2C)cc1	inactive

Structure (SMILES)	Potency
Cc1c(NC(=O)C(C)(C)C)cccc1-c1nc2ccccc2s1	10 µM (active)
O=C(NCC(c1ccc(Cl)cc1)N1CCOCC1)c1ccccc1F (configuration not stated)	inactive
CC(C)NC(=S)N1CCN(S(C)(=O)=O)CC1	inactive
COc1ccc2c(c1)Cc1sc(NC(=O)c3ccccc3Br)nc1-2	inactive
COc1ccc(-n2ccnc(NCCc3ccc(Cl)cc3)c2=O)cc1OC	inactive
CC(=O)Nc1cc(C(=O)NCc2ccc(F)cc2)ccc1Sc1ccc(F)cc1	inactive
COc1ccc(CNC(=O)CS(=O)Cc2nc(-c3cccc(C)c3)oc2C)cc1 (configuration not stated)	inactive
CCC(CC)c1nn2cc(-c3ccccc3)nc2s1	6.31 µM (active)
CCOc1ccc(NC(=O)c2cnn(-c3ccccc3)c2-n2cccc2)cc1	inactive
Cc1cc(C)c2oc(-c3cccc(NC(=O)c4cccc(F)c4)c3C)nc2c1	inactive
CCOc1ccc(NC(=O)CCc2c(C)nn(-c3ccc(N4CCCC4)nn3)c2C)cc1	inactive
COc1cc(C(=O)Nc2ccc(OCc3cc(=O)n4cc(C)sc4n3)cc2)cc(OC)c1OC	inactive
Cc1ccc(CSc2nc3ccsc3c(=O)n2CCC(C)C)cc1	inactive
CC(C)Cn1c(C2CC(=O)N(c3ccccc3Cl)C2)nc2ccccc21 (configuration not stated)	inactive
Brc1ccc(-c2noc(-c3ccccc3)n2)o1	inactive
CC(C)C(OC(=O)c1cccs1)C(=O)NC1CCCCC1 (configuration not stated)	inactive
COc1cccc(CNC(=O)c2ccc3c(c2)N(Cc2ccc(C(F)(F)F)cc2)C(=O)c2ccccc2S3)c1OC	inactive
O=C(CSc1nccn1Cc1ccc(Cl)cc1)NCc1ccccc1	inactive
COc1ccc(CCNC(=O)c2cc(=O)c3c(C)cc(C)cc3o2)cc1OC	inactive
Cc1ccc(CCNC(=O)C2CCN(c3nnc(-n4cccc4CNc4ccc(C)cc4)s3)CC2)cc1	inactive
O=C(Nc1ccc(OC(F)(F)F)cc1)C1CCCN(S(=O)(=O)c2ccc(Br)s2)C1 (configuration not stated)	inactive
